The record followed here is PubChem BioAssay.

Test [1] in a line: reduced mouse 2C T cell binding to pMHC/ICAM-1 vesicles – MLPCN validation set, flow cytometry, LFA-1/ICAM-1 modulator project, pilot screen (AID 2523;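 active = response below a set limit, under 55% cells CD8-positive and vesicle-bound, and CD8 cells' 90th-percentile brightness under 279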;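 for vesicle binding response: mean PE anti-B7-1 fluorescence of CD8+ cells relative to row control; 100% = QL9-loaded vesicles with DMSO vehicle in the same plate row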). The following applies: 2C mouse CD8+ T cells, at 7 µM, stronger effect = lower value; double positive events: measured here: CD8+/vesicle+ event percentage. A general note: A flow cytometer gives signals particle by particle.
For test [2], the target named is Integrin beta-1 (Homo sapiens) + Integrin alpha-4 (Homo sapiens) (UniProt P13612+P05556). Kind of test: alpha4beta1 integrin LIBS antibody binding reduction – U937 cells, HUTS-21 mAb, flow cytometry, validation set, VLA-4 allosteric modulator project, pilot screen (AID 2674).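 Note: antibody binding induced by the VLA-4 ligand LDV present at three times its Kd; 0% = LDV ligand with antibody and no compound and 100% = antibody without LDV.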 The following applies: HUTS-21 LIBS mAb binding, at 6.7 µM, stronger effect = higher value, binding induced by LDV ligand.
Integrin beta-1 (Homo sapiens) + Integrin alpha-4 (Homo sapiens), sequence (P05556 whole entry, looked up): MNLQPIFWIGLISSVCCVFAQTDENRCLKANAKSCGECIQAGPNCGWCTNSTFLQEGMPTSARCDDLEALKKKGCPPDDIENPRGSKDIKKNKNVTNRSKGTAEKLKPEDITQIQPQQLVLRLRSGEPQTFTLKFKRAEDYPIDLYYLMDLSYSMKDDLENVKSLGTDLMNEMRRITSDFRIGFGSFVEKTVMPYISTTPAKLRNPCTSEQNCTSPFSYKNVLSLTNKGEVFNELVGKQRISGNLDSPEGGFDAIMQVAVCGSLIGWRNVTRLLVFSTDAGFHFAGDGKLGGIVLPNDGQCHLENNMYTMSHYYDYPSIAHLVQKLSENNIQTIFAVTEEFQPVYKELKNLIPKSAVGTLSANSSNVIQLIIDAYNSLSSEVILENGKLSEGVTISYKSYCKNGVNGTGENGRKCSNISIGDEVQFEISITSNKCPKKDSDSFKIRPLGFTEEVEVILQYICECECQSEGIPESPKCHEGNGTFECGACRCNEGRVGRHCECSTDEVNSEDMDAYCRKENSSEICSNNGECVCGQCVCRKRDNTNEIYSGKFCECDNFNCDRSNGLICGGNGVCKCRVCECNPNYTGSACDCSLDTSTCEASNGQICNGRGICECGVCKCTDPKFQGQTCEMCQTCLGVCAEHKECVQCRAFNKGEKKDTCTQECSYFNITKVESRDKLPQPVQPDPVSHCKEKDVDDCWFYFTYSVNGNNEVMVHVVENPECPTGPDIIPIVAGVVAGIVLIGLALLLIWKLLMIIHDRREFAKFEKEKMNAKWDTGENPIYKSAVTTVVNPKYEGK
Integrin beta-1 (Homo sapiens) + Integrin alpha-4 (Homo sapiens), sequence (P13612 whole entry, looked up): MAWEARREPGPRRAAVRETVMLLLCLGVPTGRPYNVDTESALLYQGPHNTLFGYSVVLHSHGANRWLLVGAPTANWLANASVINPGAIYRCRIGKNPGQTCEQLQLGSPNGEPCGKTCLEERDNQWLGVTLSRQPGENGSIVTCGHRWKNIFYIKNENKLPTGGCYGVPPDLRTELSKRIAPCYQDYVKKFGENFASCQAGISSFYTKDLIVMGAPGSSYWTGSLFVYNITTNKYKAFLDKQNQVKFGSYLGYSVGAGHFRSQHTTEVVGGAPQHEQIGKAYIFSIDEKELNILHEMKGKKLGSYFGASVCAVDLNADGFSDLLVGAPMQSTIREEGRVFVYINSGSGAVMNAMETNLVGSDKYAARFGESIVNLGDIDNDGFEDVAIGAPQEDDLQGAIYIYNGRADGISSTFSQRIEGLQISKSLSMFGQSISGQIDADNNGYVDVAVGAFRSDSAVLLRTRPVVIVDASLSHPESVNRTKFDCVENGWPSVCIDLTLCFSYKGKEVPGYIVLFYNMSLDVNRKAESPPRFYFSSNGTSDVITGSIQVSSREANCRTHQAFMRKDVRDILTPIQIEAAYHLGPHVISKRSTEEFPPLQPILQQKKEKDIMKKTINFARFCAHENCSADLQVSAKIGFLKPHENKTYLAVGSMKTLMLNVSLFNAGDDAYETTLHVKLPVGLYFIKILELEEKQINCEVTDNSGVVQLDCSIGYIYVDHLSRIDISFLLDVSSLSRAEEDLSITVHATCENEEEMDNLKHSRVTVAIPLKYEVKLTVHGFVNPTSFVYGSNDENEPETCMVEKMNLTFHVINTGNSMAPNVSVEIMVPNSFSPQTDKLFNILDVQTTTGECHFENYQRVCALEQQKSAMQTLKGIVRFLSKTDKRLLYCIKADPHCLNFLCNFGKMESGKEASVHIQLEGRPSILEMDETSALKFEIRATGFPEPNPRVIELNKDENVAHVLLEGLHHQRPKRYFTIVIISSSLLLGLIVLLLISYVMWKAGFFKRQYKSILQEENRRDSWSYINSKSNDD

Test [3] is described as follows: calorie-restriction mimetic ROS inhibitors, yeast – validation compound set, pilot screen (AID 2706;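 active = superoxide response below 65% of plate, a cut near 3 SD across the whole screen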;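 note: yeast exposed to compound for one week at 30 degrees C before staining; 100% = mean of all compound wells on the same plate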). The note with it: S. cerevisiae aging, superoxide DHE fluorescence; at 10 µM, stronger effect = lower value.
The target of test [4] is Beta-adrenergic receptor kinase 1 (Homo sapiens) (UniProt P25098). Kind of test: GRK2 binders displacing RNA aptamer, biochemical, validation, human GRK2, bead flow cytometry (AID 488806;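 active = aptamer binding inhibition above 30%, about 3 SD of noise from non-fluorescent compounds; inactive = inhibition at or below 30%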). The note with it: bead-bound GRK2, FAM-aptamer displacement, at 10 µM, stronger effect = higher value.
Beta-adrenergic receptor kinase 1 (Homo sapiens), sequence (P25098 whole entry, looked up): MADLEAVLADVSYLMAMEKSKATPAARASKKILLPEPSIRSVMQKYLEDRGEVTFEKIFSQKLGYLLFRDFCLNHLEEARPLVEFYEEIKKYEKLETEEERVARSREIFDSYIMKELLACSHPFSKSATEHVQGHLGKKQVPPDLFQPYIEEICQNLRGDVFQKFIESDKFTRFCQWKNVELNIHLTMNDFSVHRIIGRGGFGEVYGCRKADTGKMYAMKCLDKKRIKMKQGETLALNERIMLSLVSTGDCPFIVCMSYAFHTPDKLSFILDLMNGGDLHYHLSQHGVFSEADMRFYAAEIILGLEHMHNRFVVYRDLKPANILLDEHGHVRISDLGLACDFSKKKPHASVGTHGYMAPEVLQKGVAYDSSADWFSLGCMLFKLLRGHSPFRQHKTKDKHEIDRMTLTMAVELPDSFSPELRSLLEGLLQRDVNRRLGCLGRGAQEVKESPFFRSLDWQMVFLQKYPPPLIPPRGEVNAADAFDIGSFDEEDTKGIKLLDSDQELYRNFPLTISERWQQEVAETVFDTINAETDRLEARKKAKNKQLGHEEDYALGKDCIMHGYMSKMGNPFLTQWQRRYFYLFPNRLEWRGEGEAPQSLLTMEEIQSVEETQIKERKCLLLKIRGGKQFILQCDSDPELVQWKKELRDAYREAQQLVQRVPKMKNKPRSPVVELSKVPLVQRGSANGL
The target in test [5] is AP-2 complex subunit beta (Homo sapiens) (UniProt P63010). Kind of test: beta-arrestin/AP2 interaction blockers – biochemical, validation set, GST-AP2 beads, flow cytometry, pilot screen (AID 504541;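 active = inhibition above 54%, about 3 SD of non-fluorescent compounds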;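 note: AP2 carries R879A mutation and is captured from E. coli lysate; bead-bound FITC arrestin peptide fluorescence measuring arrestin peptide binding to AP2; 0% = DMSO wells and 100% = excess unlabeled arrestin peptide control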). The following applies: FITC arrestin peptide, at 10 µM, stronger effect = higher value, AP2 beta2 appendage fragment, R879A mutant.
AP-2 complex subunit beta (Homo sapiens), sequence (P63010 whole entry, looked up, the tested form may be a part, one chain of several): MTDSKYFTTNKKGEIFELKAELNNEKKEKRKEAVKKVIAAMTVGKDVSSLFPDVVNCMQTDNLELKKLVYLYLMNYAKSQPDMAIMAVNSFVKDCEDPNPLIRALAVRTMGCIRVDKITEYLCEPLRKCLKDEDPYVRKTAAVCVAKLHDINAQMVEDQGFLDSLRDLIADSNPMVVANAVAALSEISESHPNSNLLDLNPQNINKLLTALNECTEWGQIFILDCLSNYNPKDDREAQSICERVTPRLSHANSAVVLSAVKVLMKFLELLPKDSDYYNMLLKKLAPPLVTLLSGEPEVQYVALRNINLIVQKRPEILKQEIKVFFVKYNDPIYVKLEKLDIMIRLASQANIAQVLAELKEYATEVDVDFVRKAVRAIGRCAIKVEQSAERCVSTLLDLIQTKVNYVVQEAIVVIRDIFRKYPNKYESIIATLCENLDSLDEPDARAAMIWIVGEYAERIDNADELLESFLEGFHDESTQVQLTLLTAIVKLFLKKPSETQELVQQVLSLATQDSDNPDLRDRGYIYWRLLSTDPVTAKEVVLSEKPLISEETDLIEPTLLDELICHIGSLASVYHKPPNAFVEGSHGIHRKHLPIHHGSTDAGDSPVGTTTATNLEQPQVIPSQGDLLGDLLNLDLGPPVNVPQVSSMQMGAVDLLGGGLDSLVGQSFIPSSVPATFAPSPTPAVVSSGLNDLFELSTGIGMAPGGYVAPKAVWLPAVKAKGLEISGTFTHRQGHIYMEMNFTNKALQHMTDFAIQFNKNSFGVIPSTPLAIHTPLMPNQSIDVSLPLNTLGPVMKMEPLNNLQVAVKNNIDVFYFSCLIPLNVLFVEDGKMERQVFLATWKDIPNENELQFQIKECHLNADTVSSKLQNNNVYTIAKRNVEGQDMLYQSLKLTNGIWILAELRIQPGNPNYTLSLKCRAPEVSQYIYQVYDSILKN
Test [6] can be described thus: cytosolic pH regulators acting via V-ATPase – S. cerevisiae, pHLuorin, HTS validation (AID 504600; in the data active = response above about 15%;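 note: plate controls were DMSO for no effect and reference compound for full effect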). The note with it: V-ATPase proton transport, at 10 µM, stronger effect = higher value.
Test [7] has as its system anti-desmoglein-3 scFv antibody binding to human DSG3. The experiment in a line: blockers of pathogenic pemphigus antibody–desmoglein-3 binding – biochemical, validation compound set, bead-based, flow cytometry, pilot screen (AID 588368;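 active = binding below the plate cutoff, the plate median minus 3 SD, with a reading above zero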;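 note: signal is the median channel fluorescence of bead-bound GFP antibody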). The note with it: Protein G beads, DSG3-Fc, scFv-GFP binding, at 10 µM, stronger effect = lower value.
A short description of test [8]: Nile Red efflux blockade in pump-expressing yeast – validation compound set, multiplex, phenotypic, pilot screen (AID 588506;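 active = efflux inhibition above 0.42, the validation set average plus 4 SD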;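 note: Nile Red retained in cells so higher fluorescence means more efflux inhibition; 0 = negative control wells and 1 = enniatin B 25 µM full block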). The following applies: S. cerevisiae pump-expressing triplex, Nile Red efflux flow cytometry; at 10 µM; stronger effect = higher value; the pumps come from Candida albicans.
In test [9] the target is ATP-binding cassette sub-family B member 6 (Homo sapiens) (UniProt Q9NP58). The experiment in a line: blockers of ABCB6-driven porphyrin uptake – K562-ABCB6 cells, flow cytometry, validation set, pilot screen (AID 588550;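 active = inhibition above the screen-wide mean plus 3 SD, about 51%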;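 note: 0% = DMSO wells and 100% = benzethonium chloride 70 µM positive control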). The note with it: K562-ABCB6 porphyrin accumulation, 1 h, at 10 µM, stronger effect = higher value.
ATP-binding cassette sub-family B member 6 (Homo sapiens), sequence (Q9NP58 whole entry, looked up): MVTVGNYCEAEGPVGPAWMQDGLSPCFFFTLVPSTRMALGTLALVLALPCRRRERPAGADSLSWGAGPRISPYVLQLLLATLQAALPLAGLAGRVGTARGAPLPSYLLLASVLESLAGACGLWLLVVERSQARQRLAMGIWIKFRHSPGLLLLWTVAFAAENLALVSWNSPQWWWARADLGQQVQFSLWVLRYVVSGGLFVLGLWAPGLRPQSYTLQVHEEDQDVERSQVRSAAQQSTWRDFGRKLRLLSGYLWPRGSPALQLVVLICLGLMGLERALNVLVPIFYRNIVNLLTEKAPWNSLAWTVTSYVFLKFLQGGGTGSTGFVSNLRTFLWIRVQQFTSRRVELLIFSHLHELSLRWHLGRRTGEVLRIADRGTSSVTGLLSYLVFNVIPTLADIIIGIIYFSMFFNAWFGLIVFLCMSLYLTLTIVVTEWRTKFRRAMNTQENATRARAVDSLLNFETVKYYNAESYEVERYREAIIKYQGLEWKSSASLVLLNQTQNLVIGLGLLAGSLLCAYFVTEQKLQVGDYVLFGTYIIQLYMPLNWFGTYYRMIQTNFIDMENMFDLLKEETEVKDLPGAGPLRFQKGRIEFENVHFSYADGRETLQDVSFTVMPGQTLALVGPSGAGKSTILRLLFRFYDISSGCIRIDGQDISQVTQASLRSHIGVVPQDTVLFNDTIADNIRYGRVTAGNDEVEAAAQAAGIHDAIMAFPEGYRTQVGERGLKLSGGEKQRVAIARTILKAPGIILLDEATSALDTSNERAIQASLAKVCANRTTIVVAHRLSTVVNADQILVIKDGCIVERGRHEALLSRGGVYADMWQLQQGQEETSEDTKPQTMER
Test [10] can be described thus: AML differentiation inducers, ER-HoxA9 marrow cells – cell-based, GFP/MAC1 double positive, flow cytometry, validation set, primary screen (AID 588685;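 active = differentiation response of at least 50%, scaled between solvent and reference control, from cells with both markers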;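 note: compound exposure lasts four days before antibody staining and flow analysis; 0% = DMSO wells and 100% = 5 µM fulvestrant positive control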). The note with it: stronger effect = higher value, normalized: vehicle 0, fulvestrant 100.
In test [11] the target is Beta-2 adrenergic receptor (Homo sapiens) (UniProt P07550). Kind of test: agonist-induced loss of surface beta2AR – cell-based, FAP fluorogen, flow cytometry, validation set, pilot screen (AID 504459;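 active = percent response above 42, roughly 3 SD of non-fluorescent test compounds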;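 note: agonist-driven loss of surface beta2AR via internalization measured by FAP dye flow cytometry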). The note with it: Am2.2-beta2AR cells, at 10 µM, stronger effect = higher value.
Beta-2 adrenergic receptor (Homo sapiens), sequence (P07550 whole entry, looked up): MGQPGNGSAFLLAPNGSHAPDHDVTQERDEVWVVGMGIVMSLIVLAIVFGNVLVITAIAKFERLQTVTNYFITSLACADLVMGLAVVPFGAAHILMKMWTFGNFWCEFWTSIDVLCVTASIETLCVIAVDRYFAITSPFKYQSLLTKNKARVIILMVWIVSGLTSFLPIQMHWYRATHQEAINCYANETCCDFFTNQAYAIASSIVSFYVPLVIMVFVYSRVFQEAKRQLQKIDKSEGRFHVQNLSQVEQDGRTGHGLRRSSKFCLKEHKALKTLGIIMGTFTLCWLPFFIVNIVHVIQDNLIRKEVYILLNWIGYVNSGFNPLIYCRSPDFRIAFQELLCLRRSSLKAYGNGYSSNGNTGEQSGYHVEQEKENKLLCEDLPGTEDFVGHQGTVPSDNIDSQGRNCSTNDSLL
The nature of test [12]: yeast TOR reporter LAP4-GFP level changes – cell-based, second cherry pick, flow cytometry, confirmation (AID 2621;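 active = GFP signal as percent of the solvent control above about 150%, meaning raised reporter expression, limit read from the data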;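 note: ratio of well median GFP fluorescence to plate DMSO mean so 100% = DMSO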). The following applies: S. cerevisiae LAP4-GFP strain, 3 h, at 10 µM, stronger effect = higher value.
Test [13] can be described thus: TOR pathway reporter MEP2-GFP, hit retest – S. cerevisiae, flow cytometry GFP, second cherry picks, confirmation (AID 2622;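 active = GFP signal above 150% of the solvent control wells, that is a rise of more than half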;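 note: median channel GFP fluorescence of all gated yeast cells per well; ratio of median GFP to plate DMSO average so 100% = DMSO level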). The note with it: S. cerevisiae MEP2-GFP strain, 3 h, at 10 µM, stronger effect = higher value.
Test [14] in a line: retest of hits on RPL19A-GFP strain – cell-based, S. cerevisiae, flow cytometry, second cherry pick, confirmation (AID 2623;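 active = under 65% GFP response relative to DMSO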;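 note: median GFP channel fluorescence per well over the all cells gate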). The following applies: 3 h, at 10 µM, stronger effect = lower value, 100% means same as DMSO wells.
A short description of test [15]: yeast TOR pathway CIT2-GFP reporter modulation – flow cytometry, second cherry pick, single plex, confirmation (AID 2624;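 active = GFP response vs DMSO above about 150%, limit read from the data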;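 note: median green fluorescence per well over all gated yeast cells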). The note with it: S. cerevisiae CIT2-GFP strain, 3 h, at 10 µM, stronger effect = higher value, DMSO control wells read 100%.
A short description of test [16]: yeast AGP1-GFP fluorescence change, single-dose confirmation – cell-based, flow cytometry, S. cerevisiae, cherry pick set 2 (AID 2643;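 active = over 150 percent of DMSO response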;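 note: median GFP channel fluorescence over all cells without mother daughter split; sample median GFP divided by mean DMSO control so 100% equals DMSO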). The note with it: S. cerevisiae AGP1-GFP strain, 3 h, at 10 µM, stronger effect = higher value.

This is one part of the list. Calls of active or inactive are those of the source.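 Rule for the calls, unless noted: active = inhibition above 50%, about 3 SD of the validation set; inactive = the rest.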

One may read the inhibition as the drop in the measured response relative to a control, in per cent. Take `O=C1CC(c2ccc(F)cc2)Cc2nc(NCC3CCCO3)ncc21` (stereo not given): the double positive events in test [1] is 55.2%. Moreover, the vesicle binding response in [1] is 192% (inactive). Besides, the inhibition in test [2] was 6.29% (inactive); in test [5], -9.45% (inactive); in test [9], 7% (inactive). For the same compound, the superoxide response (% of plate) in [3] is 99.1% (inactive). Further, the aptamer binding inhibition in test [4] is 3% (inactive). In test [6], the response was -2.69% (inactive). Moreover, the binding (% of control) in [7] is 99.8% (inactive). Besides, in test [8], the efflux inhibition (fraction of control) was -0.12 (inactive). Also, the differentiation response in test [10] is 38.5% (inactive).

In turn, `CN(C)CCN(Cc1cccs1)c1ccccn1` showed a double positive events in test [1] of 52.7%. Also, the vesicle binding response in [1] was 165% (inactive). In addition, the inhibition in test [2] was 13.8% (inactive); in test [5] it was -17.1% (inactive); in test [9] it was 8% (inactive). For the same compound, in test [3], the superoxide response (% of plate) is 113% (inactive). The aptamer binding inhibition in [4] is 2% (inactive). In addition, in test [6], the response is 8.75% (inactive). The binding (% of control) in test [7] was 101% (inactive). The efflux inhibition (fraction of control) in test [8] is 0.18 (inactive). Also, in [10], the differentiation response is -21.2% (inactive).

Regarding `Oc1[nH]c2ccccc2c1N=Nc1ccccc1`, in test [1], the double positive events was found to be 49.4%. Moreover, in test [1], the vesicle binding response is 168% (inactive). For the same compound, the values for the inhibition in [2], in test [5] and in [9] were 9.09% (inactive), -8.96% (inactive) and 10% (inactive), respectively. Further, the superoxide response (% of plate) in [3] was 104% (inactive). The aptamer binding inhibition in test [4] was 3% (inactive). In addition, the response in test [6] is -2.64% (inactive). Also, the binding (% of control) in test [7] is 103% (inactive). For the same compound, in test [8], the efflux inhibition (fraction of control) was -0.35 (inactive). Besides, the differentiation response in [10] was -8.27% (inactive).

`CNS(=O)(=O)c1ccc(C)cc1` showed a double positive events in test [1] of 56.5%. Further, the vesicle binding response in [1] is 148% (inactive). Also, the values for the inhibition in test [2], in [5] and in [9] were 6.29% (inactive), -8.71% (inactive) and 8% (inactive), respectively. Besides, the superoxide response (% of plate) in [3] was 99.3% (inactive). Besides, in [4], the aptamer binding inhibition was 2% (inactive). In test [6], the response is 17.1% (active). Moreover, in test [7], the binding (% of control) was 93.9% (inactive). For the same compound, the efflux inhibition (fraction of control) in test [8] was 0.1 (inactive). For the same compound, the differentiation response in test [10] was -0.2% (inactive).

`O=C(NCCN1CCOCC1)c1ccc(Cl)cc1`: in test [1], the double positive events worked out at 64.3%. The vesicle binding response in test [1] was 168% (inactive). The inhibition in test [2] was -16% (inactive); in test [5] it was 23.5% (inactive); in test [9], 14% (inactive). Further, the aptamer binding inhibition in test [4] was -1% (inactive). For the same compound, the results for the response in test [11] and in test [6] were 15.8% (inactive) and -22.3% (inactive), respectively. Moreover, the binding (% of control) in test [7] is 105% (inactive). Besides, the efflux inhibition (fraction of control) in test [8] is 1.05 (active). The differentiation response in test [10] was 15.9% (inactive).

`CC(C)[C@@H]1COC(c2cccc(C3=N[C@H](C(C)C)CO3)c2)=N1`: the GFP response vs DMSO in test [12] was 99% (inactive); in test [13] it was 98.2% (inactive); in test [14], 101% (inactive); in [15], 97.2% (inactive). In addition, in test [16], the percent response vs DMSO was 95.8% (inactive).

Turning to `COc1ccc(C)cc1NC(=O)CSc1nc(SC)ns1`, the GFP response vs DMSO in test [12] is 97.2% (inactive); in test [13], 97.8% (inactive); in test [14], 100% (inactive); in [15], 102% (inactive). Moreover, in test [16], the percent response vs DMSO was 100% (inactive).

On to `COC(=O)C[n+]1cccc2ccccc21`, for which the GFP response vs DMSO was 106% (inactive) in test [12], 103% (inactive) in test [13], 100% (inactive) in [14] and 118% (inactive) in test [15]. The percent response vs DMSO in [16] is 105% (inactive).
